# Results taken from publication PMC4336329 (PLoS ONE, 2015).
# In all, about 310,000 compounds went through this assay and about 14,000 (4.5%) showed an effect of 50% or more. The effect is printed as a negative number. This is one part of a sample in which strong results are shown more often than they occur.
# Target: human ether-à-go-go-related gene (hERG) potassium channel (human, UniProt Q12809)
# Test: primary screen, population patch clamp on CHO cells stably expressing hERG; higher = less effect of the substance
# 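Also: peak tail current of the secondary pulse compared with the same well before compound.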
# human ether-à-go-go-related gene (hERG) potassium channel, sequence (Q12809 whole entry, looked up): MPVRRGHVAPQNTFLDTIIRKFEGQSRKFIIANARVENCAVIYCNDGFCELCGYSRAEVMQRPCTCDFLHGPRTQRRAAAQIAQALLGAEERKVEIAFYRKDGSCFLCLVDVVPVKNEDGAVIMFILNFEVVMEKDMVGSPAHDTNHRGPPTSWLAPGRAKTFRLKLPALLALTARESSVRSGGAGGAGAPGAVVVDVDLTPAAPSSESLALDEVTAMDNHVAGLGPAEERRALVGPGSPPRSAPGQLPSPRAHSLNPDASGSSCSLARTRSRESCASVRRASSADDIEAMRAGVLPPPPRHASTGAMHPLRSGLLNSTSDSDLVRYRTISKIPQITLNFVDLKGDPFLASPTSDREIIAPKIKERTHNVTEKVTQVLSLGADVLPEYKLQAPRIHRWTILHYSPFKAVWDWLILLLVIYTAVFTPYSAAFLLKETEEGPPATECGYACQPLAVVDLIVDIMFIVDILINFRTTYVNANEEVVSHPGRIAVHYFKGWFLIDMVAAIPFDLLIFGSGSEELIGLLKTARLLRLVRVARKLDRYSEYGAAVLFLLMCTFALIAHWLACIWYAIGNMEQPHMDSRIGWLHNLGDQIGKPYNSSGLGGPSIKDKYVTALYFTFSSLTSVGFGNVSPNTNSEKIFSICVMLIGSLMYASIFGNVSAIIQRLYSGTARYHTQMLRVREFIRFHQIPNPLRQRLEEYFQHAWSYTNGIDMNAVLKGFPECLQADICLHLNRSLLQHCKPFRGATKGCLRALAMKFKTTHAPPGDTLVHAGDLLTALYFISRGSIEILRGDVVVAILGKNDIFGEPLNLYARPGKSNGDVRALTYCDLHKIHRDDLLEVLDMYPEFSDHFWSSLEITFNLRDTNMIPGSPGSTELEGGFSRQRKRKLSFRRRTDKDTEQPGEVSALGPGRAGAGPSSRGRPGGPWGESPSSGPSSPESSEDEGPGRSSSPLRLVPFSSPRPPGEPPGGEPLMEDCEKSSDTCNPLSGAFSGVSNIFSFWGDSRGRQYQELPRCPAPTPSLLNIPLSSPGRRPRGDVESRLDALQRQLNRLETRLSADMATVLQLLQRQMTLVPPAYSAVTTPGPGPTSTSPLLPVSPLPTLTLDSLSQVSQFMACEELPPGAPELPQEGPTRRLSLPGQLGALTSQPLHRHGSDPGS
row,SMILES,"hERG current change (%, negative = inhibition) at 10uM"
1,COc1cc2[nH]c3c(N4CCN(c5ccccn5)CC4)ncnc3c2cc1OC,13.1%
2,CCOC(=O)C1=C(C)N(C)C(=S)N(C)C1c1ccc(OC)cc1 (centres unmarked),-10.5%
3,COc1ccc(/C=C(\NC(=O)c2ccc(C)cc2)C(=O)NCCCN2CCOCC2)cc1OC,19.9%
4,Cc1ccc(NC(=O)CCN2CCC(Cc3ccccc3)CC2)cc1,-75.1%
5,CCCC(=O)N(CCN(Cc1ccccc1)C(=O)CCC)Cc1ccccc1,-42.5%
6,O=C(NCc1cccc(C(F)(F)F)c1)C1CCCN(c2ncccn2)C1 (centres unmarked),-37.1%
7,Nc1cc(C(=O)N2CCN(c3ccc([N+](=O)[O-])cc3)CC2)ccc1N1CC2CC(C1)c1cccc(=O)n1C2 (centres unmarked),-35.3%
8,Cc1ccc(C)c(OCC(=O)N(Cc2nnc(-c3ccccc3Cl)o2)C2CC2)c1,-20.9%
9,Cc1ccc(CN2CCN(CC(=O)NCc3ccc(Cl)cc3)C2=O)cc1,-50.4%
10,CC1CCCC(C)N1CCCNC(=O)c1ccc2c(c1)NC(=O)c1ccccc1S2 (centres unmarked),4.54%
11,CC(C)N(CCn1cnc2c([nH]c3ccccc32)c1=O)C(C)C,-68.1%
12,Cc1cnc(=O)[nH]c1SCc1cccc([N+](=O)[O-])c1,2.35%
13,COc1ccc(/C=N/NC(=O)c2cc(OC)c(OC)c(OC)c2)cc1CN1CCc2cc(OC)c(OC)cc2C1C (centres unmarked),-73.4%
14,CCCn1c(NC(=O)c2ccccc2Br)nc2ccccc21,16.2%
15,Cn1c(N=Nc2ccccc2)nc2ccccc21,4.08%
16,CN1C(C(=O)NCc2cccc(C(F)(F)F)c2)CC2Cn3c(nc4cc(Cl)c(Cl)cc43)C21 (centres unmarked),-73.6%
17,COC(=O)Nc1nc(-c2ccc(F)cc2)c(C)s1,14.5%
18,CCOC(=O)COc1cc(O)c2c(=O)cc(-c3ccccc3)oc2c1,12%
19,OCC1(Cc2ccccc2)CCCN(Cc2ccc(-c3ccco3)cc2)C1 (centres unmarked),-5.88%
20,CCN(CC)C(=O)c1cnn(-c2ccccc2)c1NC(=O)c1ccco1,-12.8%
21,Cc1ccc2c(c1)C(c1ccccc1)=NCC(=O)N2,-12.8%
22,COC(=O)Cc1ccc(NC(=O)c2ccc3c(c2)C(=O)N(Cc2cccnc2)C3=O)cc1,5.83%

row,SMILES,"hERG current change (%, negative = inhibition) at 10uM"
1,CCOc1nc(CC(C)C)c2c(c1C#N)CC(C)(C)OC2,1.14%
2,CCCCn1c(CN2CCN(c3ccccc3)CC2)nc2c1c(=O)n(C)c(=O)n2C,-45.7%
3,O=C(NCc1ccccn1)c1ccccc1OCc1ccc(Cl)cc1Cl,-1.04%
4,CN=C(NC(=O)Nc1c(C)cccc1C)NC(=O)Nc1c(C)cccc1C,3.97%
5,COc1cc(C2C(C(=O)c3cccs3)=C(O)C(=O)N2CCN2CCOCC2)cc(OC)c1OC (centres unmarked),14.3%
6,COc1ccc2sc(N(CCCN(C)C)C(=O)c3ccc(S(=O)(=O)N4CCCC4)cc3)nc2c1.Cl,-43.9%
7,CC(c1nccs1)N(C)C(=O)c1ccc(OC2CCN(CCc3ccccc3)CC2)cc1 (centres unmarked),-51.4%
8,CC(C)CCNC(=O)c1cccc(S(=O)(=O)N2CCc3ccccc32)c1,2.44%
9,N#CC(c1ccccc1)N(CCCCl)C(=O)c1ccccc1 (centres unmarked),-18.9%
10,O=C(NNC(=S)NC(=O)c1ccccc1[N+](=O)[O-])c1ccccc1Cl,6.38%
11,CS(=O)(=O)Nc1ccc(C2=NN(C(=O)C3CCCCC3)C(c3cccs3)C2)cc1 (centres unmarked),-22.8%
12,O=C(OCc1cc(Cl)ccc1OC(F)F)c1cncc(Br)c1,5.33%
13,Cc1ccc(S(=O)(=O)NNC(=O)c2ccoc2C)cc1,-70.6%
14,Cc1cc(C)cc(NC(=O)C(OC(=O)Cn2cnc3c2c(=O)n(C)c(=O)n3C)c2ccccc2)c1 (centres unmarked),-69.7%
15,CC(C)=CC(=O)N1CC[C@@H](N2CCN(c3ccccc3F)CC2)[C@H](O)C1,1.23%
16,CCOc1cc(C(=O)NN2CCOCC2)cc(OCC)c1OCC,35.2%
17,CC(OC(=O)c1cc2sccc2n1C)C(=O)NCC1CCCO1 (centres unmarked),0.798%
18,Cn1ccnc1SCC(=O)n1c2c(c3ccccc31)CCCC2,-4.61%
19,Fc1cccc(CN2CCN3CCCC3C2C2CCCCC2)c1 (centres unmarked),-8.93%
20,CC1=NN(c2ccccc2)C(=O)/C1=C/c1c(O)n(-c2ccc(F)cc2)[nH]c1=O,46%
21,Cc1ccccc1OCC(=O)NNC(=O)c1cc(S(=O)(=O)N(C)C)ccc1N1CCCC1,0.0569%
22,O=C(CCNC(=O)c1ccccc1Cl)Nc1cccc(S(=O)(=O)N2CCOCC2)c1,0.307%
